Source: PubChem BioAssay (EPA / NIEHS)
Records with an inconclusive call do not appear. Activity calls are given as the source filed them. The calls were made as follows: active = hit-call score of the fitted dose curve at least 0.9, where 1 is the maximum; inconclusive = response in the unintended direction; inactive = score below 0.9.

Key:
[1] = molecular target: human CYP2C9, CYP2C9 (gene 1559) (UniProt P11712); assay: NVS_ADME_hCYP2C9: NovaScreen (NVS) CYP450-related Enzyme Activity (ADME) Assay for human CYP2C9 (AID 2283108)
In short: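 Recombinant human CYP2C9 expressed in SF9 cells, fluorogenic substrate, fluorescence read 0.75 h after dosing. Chemicals first run in duplicate at 10 uM, with actives followed in concentration series; loss of signal versus acetonitrile baseline.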

[2] = molecular target: Cytochrome P450 3A4 (Homo sapiens) (UniProt P08684); assay: NVS_ADME_hCYP3A4: NovaScreen (NVS) CYP450-related Enzyme Activity (ADME) Assay for human CYP3A4 (AID 2283110)
In short: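 Recombinant CYP3A4 from insect cells, fluorescence enzyme read-out, 0.33 h after chemical addition. Acetonitrile = negative control/baseline. Primary HTS: 10 uM in duplicate; actives re-tested in concentration series.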

[3] = molecular target: Cytochrome P450 2C19 (Homo sapiens) (UniProt P33261); assay: NVS_ADME_hCYP2C19: NovaScreen (NVS) CYP450-related Enzyme Activity (ADME) Assay for human CYP2C19 (AID 2283113);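 as to AC50: potency for inhibition seen as loss of fluorescent signal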
In short: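 Cell-free recombinant human CYP2C19 from insect cells, fluorescent substrate; activity read by fluorescence intensity 1 h after dosing. Primary screen in duplicate at 10 uM; actives retested in concentration series. Signal loss versus acetonitrile negative control.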

[4] = molecular target: human Caspase 5 (CASP5), CASP5 (gene 838) (UniProt P51878); assay: NVS_ENZ_hCASP5: NovaScreen (NVS) Enzymatic Assay for human Caspase 5 (CASP5) (AID 2283137)
In short: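 Chemicals were first tested in duplicate at 25 uM against recombinant caspase 5 from E. coli. Activity was read by fluorescence intensity 2 hours after dosing. Those passing a preset inhibition threshold were retested in singleton concentration-response up to 50 uM.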

[5] = molecular target: human Beta-secretase (BACE), BACE1 (gene 23621) (UniProt P56817); assay: NVS_ENZ_hBACE: NovaScreen (NVS) Enzymatic Assay for human Beta-secretase (BACE) (AID 2283140);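 also: hits are inhibitors that reduce fluorescent substrate signal versus DMSO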
In short: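 Fluorescence intensity read-out of protease activity defines this endpoint; signal loss relative to DMSO baseline marks inhibition. Recombinant enzyme from SF9 cells, cell-free format, 1 h exposure. Single-concentration duplicate screen (25 uM) precedes concentration-series follow-up.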

[6] = molecular target: human Dual Specificity Protein Phosphatase 3 (DUSP3), DUSP3 (gene 1845) (UniProt P51452); assay: NVS_ENZ_hDUSP3: NovaScreen (NVS) Enzymatic Assay for human Dual Specificity Protein Phosphatase 3 (DUSP3) (AID 2283152);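 also: phosphatase activity of recombinant human DUSP3 on a fluorogenic substrate without cells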
In short: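 Cell-free fluorescence-intensity enzyme activity assay with recombinant protein and substrate; loss of signal fitted relative to DMSO baseline. Primary screen in duplicate at 25 uM, actives then run in concentration series; measured 0 h after dosing.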

[7] = molecular target: human Elastase, ELANE (gene 1991) (UniProt P08246); assay: NVS_ENZ_hElastase: NovaScreen (NVS) Enzymatic Assay for human Elastase (AID 2283153)
In short: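 Concentration-response to 50 uM max, run singly for chemicals passing a threshold (e.g., 30% inhibition) in a duplicate 25 uM single-point screen. Neutrophil-derived human elastase, absorbance read-out of enzyme activity at 1.5 h; DMSO baseline.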

[8] = molecular target: human CYP2D6, CYP2D6 (gene 1565) (UniProt P10635); assay: NVS_ADME_hCYP2D6: NovaScreen (NVS) CYP450-related Enzyme Activity (ADME) Assay for human CYP2D6 (AID 2283107)
In short: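 Cell-free assay using recombinant human CYP2D6 expressed in insect cells, with a fluorogenic substrate read after 1 h. Primary screen in duplicate at 10 uM; actives followed up in concentration series. Loss of signal fitted relative to acetonitrile.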

[9] = molecular target: human Ephrin type-A Receptor 1 (EphA1), EPHA1 (gene 2041) (UniProt P21709); assay: NVS_ENZ_hEphA1: NovaScreen (NVS) Enzymatic Assay for human Ephrin type-A Receptor 1 (EphA1) (AID 2283158);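 also: activity is signal loss versus DMSO meaning EphA1 kinase inhibition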
In short: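 Cell-free kinase activity with recombinant protein, 1 hour after dosing; product separated by electrophoretic mobility shift, fluorescence read. Primary screen at 25 uM in duplicate; hits run as concentration-response up to 50 uM, relative to DMSO.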

[10] = molecular target: human Esterase Plasma (ES), BCHE (gene 590) (UniProt P06276); assay: NVS_ENZ_hES: NovaScreen (NVS) Enzymatic Assay for human Esterase Plasma (ES) (AID 2283157)
In short: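 Human plasma-derived enzyme, cell-free, colorimetric readout at 0.25 h. Primary screen 25 uM in duplicate; hits (e.g. ≥30% inhibition) rerun singleton up to 50 uM. DMSO = negative control/baseline.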

[11] = molecular target: CDK2 (gene 1017) (UniProt P24941); assay: NVS_ENZ_hCDK2: NovaScreen (NVS) Enzymatic Assay for human Cyclin-Cependent Kinase 2 (CDK2) (AID 2283144)
In short: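 Compounds screened in duplicate at 25 uM, then in singleton concentration-response to a maximum of 50 uM, against recombinant CDK2; kinase activity read 1 hr after dosing by fluorescence with mobility-shift separation of substrate and product.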

[12] = molecular target: human Casein Kinase 1-delta (CK1D), CSNK1D (gene 1453) (UniProt P48730); assay: NVS_ENZ_hCK1D: NovaScreen (NVS) Enzymatic Assay for human Casein Kinase 1-delta (CK1D) (AID 2283148)
In short: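 Recombinant human CK1-delta, cell-free; fluorescent substrate with electrophoretic mobility-shift separation of product, read 1 h after dosing. Single 25 uM duplicate screen, then concentration-response up to 50 uM; loss of signal vs DMSO.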

[13] = molecular target: human Colony Stimulating Factor 1 Receptor (CSF1R), CSF1R (gene 1436) (UniProt P07333); assay: NVS_ENZ_hCSF1R: NovaScreen (NVS) Enzymatic Assay for human Colony Stimulating Factor 1 Receptor (CSF1R) (AID 2283150)
In short: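 Compounds screened in duplicate at 25 uM, then concentration-response (top 50 uM) for those passing threshold such as 30% inhibition; recombinant CSF1R activity measured 1 h post-dosing via fluorescent substrate/product mobility-shift separation, loss of signal versus DMSO.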

[14] = molecular target: human FYN Proto-Oncogene, Src family Tyrosine Kinase (Fyn), FYN (gene 2534) (UniProt P06241); assay: NVS_ENZ_hFyn: NovaScreen (NVS) Enzymatic Assay for human FYN Proto-Oncogene, Src family Tyrosine Kinase (Fyn) (AID 2283161)
In short: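 Cell-free kinase activity read by fluorescence after mobility-shift separation of substrate and product, 1 h post-dose. Initial single concentration 25 uM in duplicate, then concentration-response follow-up; DMSO baseline.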

[15] = molecular target: human Acid Phosphatase 1 (ACP1), ACP1 (gene 52) (UniProt P24666); assay: NVS_ENZ_hACP1: NovaScreen (NVS) Enzymatic Assay for human Acid Phosphatase 1 (ACP1) (AID 2283136)
In short: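 Cell-free fluorescence read-out of phosphatase activity, substrate and product separated by mobility shift, taken 1.5 h after compound addition; protein produced in Sf9. Single 25 uM duplicate screen, followed by concentration series for actives, scored as signal loss relative to DMSO.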

[16] = molecular target: human AKT serine/threonine Kinase 1 (AKT1), AKT1 (gene 207) (UniProt P31749); assay: NVS_ENZ_hAKT1: NovaScreen (NVS) Enzymatic Assay for human AKT serine/threonine Kinase 1 (AKT1) (AID 2283138)
In short: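 Compounds were first tested in duplicate at 25 uM, and those passing a threshold such as 30% inhibition were run in concentration-response to a maximum of 50 uM. Enzyme activity was measured after 1 h by fluorescence following substrate/product mobility-shift separation.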

[17] = molecular target: human AKT serine/threonine Kinase 2 (AKT2), AKT2 (gene 208) (UniProt P31751); assay: NVS_ENZ_hAKT2: NovaScreen (NVS) Enzymatic Assay for human AKT serine/threonine Kinase 2 (AKT2) (AID 2283141)
In short: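 Cell-free fluorescence/electrophoretic mobility shift readout of recombinant human AKT2 activity, 1 h after chemical dosing. Duplicate primary screen at 25 uM, then singleton concentration-response up to 50 uM; loss of signal versus DMSO baseline.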

human CYP2C9, CYP2C9 (gene 1559), sequence (P11712 whole entry, looked up): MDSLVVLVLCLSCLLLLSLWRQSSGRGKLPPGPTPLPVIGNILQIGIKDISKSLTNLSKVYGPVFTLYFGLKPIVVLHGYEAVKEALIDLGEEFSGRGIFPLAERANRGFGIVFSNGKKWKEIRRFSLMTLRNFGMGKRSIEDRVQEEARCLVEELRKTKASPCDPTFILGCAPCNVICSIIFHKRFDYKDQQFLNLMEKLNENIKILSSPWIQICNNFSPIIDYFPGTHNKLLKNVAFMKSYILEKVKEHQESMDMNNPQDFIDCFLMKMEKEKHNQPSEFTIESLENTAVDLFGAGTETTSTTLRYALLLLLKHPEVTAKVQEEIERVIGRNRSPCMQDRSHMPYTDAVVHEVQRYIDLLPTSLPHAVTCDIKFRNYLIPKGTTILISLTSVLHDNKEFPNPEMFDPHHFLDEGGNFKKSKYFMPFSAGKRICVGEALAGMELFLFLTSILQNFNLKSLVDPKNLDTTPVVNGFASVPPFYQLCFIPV
human Colony Stimulating Factor 1 Receptor (CSF1R), CSF1R (gene 1436), sequence (P07333 whole entry, looked up): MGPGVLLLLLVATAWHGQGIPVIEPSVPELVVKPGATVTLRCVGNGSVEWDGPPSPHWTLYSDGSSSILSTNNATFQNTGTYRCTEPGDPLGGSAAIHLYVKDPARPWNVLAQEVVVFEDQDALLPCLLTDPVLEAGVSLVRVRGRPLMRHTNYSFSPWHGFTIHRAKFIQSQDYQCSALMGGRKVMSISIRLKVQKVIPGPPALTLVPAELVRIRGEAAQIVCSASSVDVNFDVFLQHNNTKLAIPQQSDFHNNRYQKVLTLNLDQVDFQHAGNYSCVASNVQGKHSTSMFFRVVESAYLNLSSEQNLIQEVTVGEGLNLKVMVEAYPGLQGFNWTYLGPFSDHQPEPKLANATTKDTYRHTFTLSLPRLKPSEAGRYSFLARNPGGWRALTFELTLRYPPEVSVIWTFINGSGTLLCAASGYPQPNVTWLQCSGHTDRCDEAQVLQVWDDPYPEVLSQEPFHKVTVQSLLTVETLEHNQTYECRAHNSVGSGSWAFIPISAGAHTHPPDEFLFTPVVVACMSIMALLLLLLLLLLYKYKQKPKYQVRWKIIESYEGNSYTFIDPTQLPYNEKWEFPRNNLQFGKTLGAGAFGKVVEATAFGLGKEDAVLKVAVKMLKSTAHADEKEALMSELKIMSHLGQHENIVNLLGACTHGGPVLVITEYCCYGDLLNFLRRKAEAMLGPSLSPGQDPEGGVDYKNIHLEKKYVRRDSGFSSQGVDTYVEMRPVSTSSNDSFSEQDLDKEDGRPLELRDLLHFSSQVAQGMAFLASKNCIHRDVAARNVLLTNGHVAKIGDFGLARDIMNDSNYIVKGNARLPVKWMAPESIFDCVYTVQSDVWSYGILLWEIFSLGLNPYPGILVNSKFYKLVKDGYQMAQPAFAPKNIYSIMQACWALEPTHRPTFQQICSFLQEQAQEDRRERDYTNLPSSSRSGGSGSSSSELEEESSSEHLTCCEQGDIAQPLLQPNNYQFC
human Elastase, ELANE (gene 1991), sequence (P08246 whole entry, looked up): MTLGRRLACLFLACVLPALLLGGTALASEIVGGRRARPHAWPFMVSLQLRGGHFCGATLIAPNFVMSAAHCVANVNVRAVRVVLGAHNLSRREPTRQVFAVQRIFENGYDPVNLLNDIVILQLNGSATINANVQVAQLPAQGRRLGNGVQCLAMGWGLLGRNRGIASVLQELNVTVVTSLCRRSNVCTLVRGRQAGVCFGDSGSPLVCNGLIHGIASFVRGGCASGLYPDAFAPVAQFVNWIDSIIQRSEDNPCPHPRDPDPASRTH
human Dual Specificity Protein Phosphatase 3 (DUSP3), DUSP3 (gene 1845), sequence (P51452 whole entry, looked up): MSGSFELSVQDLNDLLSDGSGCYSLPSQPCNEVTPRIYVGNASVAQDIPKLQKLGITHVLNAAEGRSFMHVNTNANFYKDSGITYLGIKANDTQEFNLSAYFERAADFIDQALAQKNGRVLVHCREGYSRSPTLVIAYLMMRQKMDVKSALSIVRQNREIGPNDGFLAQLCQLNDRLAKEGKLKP
human CYP2D6, CYP2D6 (gene 1565), sequence (P10635 whole entry, looked up): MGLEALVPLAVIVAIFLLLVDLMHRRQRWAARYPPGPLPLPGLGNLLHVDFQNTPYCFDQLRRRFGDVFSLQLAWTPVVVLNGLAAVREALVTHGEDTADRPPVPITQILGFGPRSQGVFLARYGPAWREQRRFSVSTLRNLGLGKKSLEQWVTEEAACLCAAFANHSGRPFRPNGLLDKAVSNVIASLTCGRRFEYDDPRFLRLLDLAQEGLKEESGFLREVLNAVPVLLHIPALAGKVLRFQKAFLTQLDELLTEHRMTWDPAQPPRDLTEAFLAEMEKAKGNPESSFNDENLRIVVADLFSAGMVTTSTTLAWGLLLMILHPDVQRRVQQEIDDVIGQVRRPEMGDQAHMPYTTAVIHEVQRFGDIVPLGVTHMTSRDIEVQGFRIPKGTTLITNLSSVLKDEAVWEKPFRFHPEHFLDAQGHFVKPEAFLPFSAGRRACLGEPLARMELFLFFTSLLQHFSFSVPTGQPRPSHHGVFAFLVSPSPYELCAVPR
Cytochrome P450 3A4 (Homo sapiens), sequence (P08684 whole entry, looked up): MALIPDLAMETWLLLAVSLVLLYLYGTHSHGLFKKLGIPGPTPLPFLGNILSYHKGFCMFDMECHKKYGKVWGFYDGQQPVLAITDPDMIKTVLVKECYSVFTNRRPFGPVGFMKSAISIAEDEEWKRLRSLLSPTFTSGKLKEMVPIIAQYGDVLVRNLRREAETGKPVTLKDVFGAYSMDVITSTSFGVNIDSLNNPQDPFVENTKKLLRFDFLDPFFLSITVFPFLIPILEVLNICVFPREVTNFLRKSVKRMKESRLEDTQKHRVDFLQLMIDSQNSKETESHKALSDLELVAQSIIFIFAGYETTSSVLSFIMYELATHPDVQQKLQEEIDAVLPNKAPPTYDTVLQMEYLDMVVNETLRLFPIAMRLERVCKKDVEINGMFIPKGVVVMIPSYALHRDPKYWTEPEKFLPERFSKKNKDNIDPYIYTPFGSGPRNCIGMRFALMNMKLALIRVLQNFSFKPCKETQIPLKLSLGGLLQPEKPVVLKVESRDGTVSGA
human Esterase Plasma (ES), BCHE (gene 590), sequence (P06276 whole entry, looked up): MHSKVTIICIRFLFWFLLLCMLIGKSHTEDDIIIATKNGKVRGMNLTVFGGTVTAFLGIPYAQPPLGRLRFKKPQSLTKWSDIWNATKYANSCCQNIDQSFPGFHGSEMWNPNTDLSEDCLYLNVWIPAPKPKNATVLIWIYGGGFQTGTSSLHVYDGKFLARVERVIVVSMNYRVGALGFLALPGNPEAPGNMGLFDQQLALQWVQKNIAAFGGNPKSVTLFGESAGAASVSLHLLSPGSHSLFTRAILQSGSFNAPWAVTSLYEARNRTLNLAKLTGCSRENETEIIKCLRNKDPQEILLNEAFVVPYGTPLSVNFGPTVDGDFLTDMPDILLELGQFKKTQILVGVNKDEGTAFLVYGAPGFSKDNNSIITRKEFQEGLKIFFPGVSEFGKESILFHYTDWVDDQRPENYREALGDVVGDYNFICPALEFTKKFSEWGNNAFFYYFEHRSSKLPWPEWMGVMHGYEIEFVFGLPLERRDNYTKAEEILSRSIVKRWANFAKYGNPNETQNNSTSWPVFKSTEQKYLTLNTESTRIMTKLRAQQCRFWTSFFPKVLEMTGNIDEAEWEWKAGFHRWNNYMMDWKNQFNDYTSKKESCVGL
human Ephrin type-A Receptor 1 (EphA1), EPHA1 (gene 2041), sequence (P21709 whole entry, looked up): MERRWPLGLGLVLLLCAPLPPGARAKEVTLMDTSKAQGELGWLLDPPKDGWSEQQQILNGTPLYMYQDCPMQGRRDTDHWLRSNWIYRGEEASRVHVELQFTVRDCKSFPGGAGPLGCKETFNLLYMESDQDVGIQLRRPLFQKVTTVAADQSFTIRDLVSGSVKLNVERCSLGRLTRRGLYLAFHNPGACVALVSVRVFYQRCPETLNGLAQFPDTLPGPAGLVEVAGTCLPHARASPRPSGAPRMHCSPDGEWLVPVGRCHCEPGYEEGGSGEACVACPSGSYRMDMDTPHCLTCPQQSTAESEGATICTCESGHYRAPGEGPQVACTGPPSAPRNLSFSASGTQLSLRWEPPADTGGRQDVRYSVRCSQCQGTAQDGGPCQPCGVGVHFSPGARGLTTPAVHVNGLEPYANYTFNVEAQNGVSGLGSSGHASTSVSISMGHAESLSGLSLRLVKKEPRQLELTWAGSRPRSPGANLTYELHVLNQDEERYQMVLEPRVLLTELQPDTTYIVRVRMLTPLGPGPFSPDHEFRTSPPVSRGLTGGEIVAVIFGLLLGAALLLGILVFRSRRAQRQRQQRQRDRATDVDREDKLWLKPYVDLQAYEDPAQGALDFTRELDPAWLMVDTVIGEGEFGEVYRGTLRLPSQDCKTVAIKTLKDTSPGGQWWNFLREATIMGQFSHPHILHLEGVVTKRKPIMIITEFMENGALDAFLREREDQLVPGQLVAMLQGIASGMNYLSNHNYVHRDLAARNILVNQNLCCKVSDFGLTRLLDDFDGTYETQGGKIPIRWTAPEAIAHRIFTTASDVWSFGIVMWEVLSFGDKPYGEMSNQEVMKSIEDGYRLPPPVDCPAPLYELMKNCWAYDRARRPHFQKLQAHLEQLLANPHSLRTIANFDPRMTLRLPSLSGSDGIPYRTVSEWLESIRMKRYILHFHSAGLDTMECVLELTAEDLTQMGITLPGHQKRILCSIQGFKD
human Beta-secretase (BACE), BACE1 (gene 23621), sequence (P56817 whole entry, looked up): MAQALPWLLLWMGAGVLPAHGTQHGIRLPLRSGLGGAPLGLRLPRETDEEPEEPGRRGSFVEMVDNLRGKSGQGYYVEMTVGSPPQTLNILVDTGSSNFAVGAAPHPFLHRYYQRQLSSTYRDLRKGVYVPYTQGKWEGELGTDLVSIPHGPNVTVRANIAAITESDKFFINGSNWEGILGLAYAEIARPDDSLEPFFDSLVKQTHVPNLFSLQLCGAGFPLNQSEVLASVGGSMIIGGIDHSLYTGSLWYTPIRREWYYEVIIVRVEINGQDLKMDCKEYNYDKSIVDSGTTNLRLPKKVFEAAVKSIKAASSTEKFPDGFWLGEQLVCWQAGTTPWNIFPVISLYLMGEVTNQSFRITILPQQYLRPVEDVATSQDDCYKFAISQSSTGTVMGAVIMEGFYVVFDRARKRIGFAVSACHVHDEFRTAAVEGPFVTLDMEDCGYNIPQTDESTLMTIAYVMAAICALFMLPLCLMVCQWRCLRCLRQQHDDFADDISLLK

Compound: NC(=O)N1C(=O)C(C(=O)c2cc(Cl)cs2)c2cc(F)c(Cl)cc21 (stereo unspecified)
- AC50 [1]: 15.7 µM (active)
- outcome [2]: inactive
- outcome [3]: inactive
- outcome [4]: inactive
- AC50 [5]: 0.139 µM (active)
- AC50 [6]: 12.2 µM (active)
- AC50 [7]: 16.9 µM (active)

Compound: CC1=C(/C=C/C(C)=C/C=C/C(C)=C/C(=O)O)C(C)(C)CCC1
- outcome [8]: inactive
- outcome [3]: inactive

Compound: COc1ccc([N+](=O)[O-])cc1N
- outcome [3]: inactive

Compound: CCCCCCCCCCCCCC[N+](C)(C)C
- AC50 [8]: 3.64 µM (active)
- AC50 [3]: 2.73 µM (active)
- AC50 [5]: 4.96 µM (active)
- outcome [9]: inactive

Compound: CC#C[C@]1(O)CC[C@H]2[C@@H]3CCC4=CC(=O)CCC4=C3[C@@H](c3ccc(N(C)C)cc3)C[C@@]21C
- AC50 [1]: 4.12 µM (active)
- AC50 [3]: 3.91 µM (active)
- outcome [6]: inactive
- AC50 [7]: 2.18 µM (active)
- AC50 [10]: 4.97 µM (active)

Compound: CC[C@H](c1ccc(O)cc1)[C@@H](CC)c1ccc(O)cc1
- AC50 [1]: 0.295 µM (active)
- AC50 [3]: 5.22 µM (active)

Compound: OCCC(F)(F)C(F)(F)C(F)(F)C(F)(F)C(F)(F)C(F)(F)F
- AC50 [3]: 6.15 µM (active)

Compound: O=C(O)Cc1cc(I)c(Oc2cc(I)c(O)c(I)c2)c(I)c1
- outcome [2]: inactive
- outcome [3]: inactive
- outcome [5]: inactive
- outcome [11]: inactive
- outcome [12]: inactive
- outcome [13]: inactive
- AC50 [6]: 11 µM (active)
- AC50 [7]: 18.5 µM (active)
- outcome [9]: inactive
- outcome [14]: inactive

Compound: CC(=O)NC1(c2cccc(F)c2)CCN(CC[C@@]2(c3ccc(Cl)c(Cl)c3)CN(c3ccccc3)C(=O)CO2)CC1
- AC50 [8]: 2.77 µM (active)
- AC50 [1]: 6.63 µM (active)
- AC50 [2]: 1.78 µM (active)
- AC50 [3]: 1.79 µM (active)
- AC50 [7]: 8.58 µM (active)
- AC50 [10]: 3.79 µM (active)

Compound: NC(=O)N(O)[C@@H]1C=C[C@H](Oc2cccc(Oc3ccc(F)cc3)c2)C1
- AC50 [8]: 1.16 µM (active)
- AC50 [2]: 4.62 µM (active)
- AC50 [3]: 0.644 µM (active)
- outcome [10]: inactive

Compound: c1ccc2c(c1)Cc1ccccc1-2
- outcome [5]: inactive

Compound: ClC1=C(Cl)C(Cl)(Cl)C(Cl)=C1Cl
- outcome [3]: inactive
- AC50 [6]: 16.3 µM (active)
- outcome [9]: inactive

Compound: COCC(C)OCC(C)O (stereo unspecified)
- outcome [15]: inactive
- outcome [12]: inactive
- outcome [13]: inactive

Compound: CCCCCCCC(=O)O
- outcome [14]: inactive

Compound: CC(C)(C)CC(C)(C)c1ccc(O)c(-n2nc3ccccc3n2)c1
- AC50 [6]: 10.6 µM (active)

Compound: N#C[C@@H]1CC(F)(F)CN1C(=O)CNC1CC2CCC(C1)N2c1ncccn1 (stereo partly specified)
- outcome [16]: inactive
- outcome [17]: inactive
- outcome [13]: inactive

Compound: COCC(C)O (stereo unspecified)
- outcome [9]: inactive

Compound: C[C@@H]1C[C@H]2[C@@H]3CCC4=CC(=O)C=C[C@]4(C)[C@@]3(F)[C@@H](O)C[C@]2(C)[C@@]1(O)C(=O)COP(=O)(O)O
- outcome [9]: inactive
